Results on 87 molecules are retold here after PubChem BioAssay AID624170 (National Center for Advancing Translational Sciences (NCATS), 2012).

Where “and” joins values, the source holds several entries; their conditions need not be identical. Identical values can stand only once. Hit rate of the full screen: of about 410,000 compounds, about 850 (0.21%) were called active. Entries that show only a call come without a potency. Not shown: some 2% with an inconclusive outcome. This is one part of a sample in which actives are shown more often than they occur. The call rests on the fitted dose curve; in most records, active means well fitted inhibition curve with a large enough effect; inconclusive means small, poorly fitted or top-dose-only effect, or another doubt; inactive means no such curve, though single readings can be large or run the other way. More than one record can exist for a structure, and the calls need not agree.
Potency means the concentration at half of the fitted maximal effect.

The target of this assay is Glutaminase kidney isoform, mitochondrial (Homo sapiens) (UniProt O94925). Nature of the assay: qHTS for Inhibitors of Glutaminase (GLS). The note with it: GLS enzymatic activity, qHTS titration; series mostly up to 45.5 µM. The method, boiled down: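 Enzyme dispensed in phosphate buffer (45 mM, pH 8.2, 0.02% Tween-20), compounds pinned in, then 1 mM L-glutamine solution and the glutamate oxidase–HRP–Amplex Red mix added; fluorescence read immediately and again after 30 min at room temperature.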
Sequence of Glutaminase kidney isoform, mitochondrial (Homo sapiens) (O94925 whole entry, looked up, canonical isoform): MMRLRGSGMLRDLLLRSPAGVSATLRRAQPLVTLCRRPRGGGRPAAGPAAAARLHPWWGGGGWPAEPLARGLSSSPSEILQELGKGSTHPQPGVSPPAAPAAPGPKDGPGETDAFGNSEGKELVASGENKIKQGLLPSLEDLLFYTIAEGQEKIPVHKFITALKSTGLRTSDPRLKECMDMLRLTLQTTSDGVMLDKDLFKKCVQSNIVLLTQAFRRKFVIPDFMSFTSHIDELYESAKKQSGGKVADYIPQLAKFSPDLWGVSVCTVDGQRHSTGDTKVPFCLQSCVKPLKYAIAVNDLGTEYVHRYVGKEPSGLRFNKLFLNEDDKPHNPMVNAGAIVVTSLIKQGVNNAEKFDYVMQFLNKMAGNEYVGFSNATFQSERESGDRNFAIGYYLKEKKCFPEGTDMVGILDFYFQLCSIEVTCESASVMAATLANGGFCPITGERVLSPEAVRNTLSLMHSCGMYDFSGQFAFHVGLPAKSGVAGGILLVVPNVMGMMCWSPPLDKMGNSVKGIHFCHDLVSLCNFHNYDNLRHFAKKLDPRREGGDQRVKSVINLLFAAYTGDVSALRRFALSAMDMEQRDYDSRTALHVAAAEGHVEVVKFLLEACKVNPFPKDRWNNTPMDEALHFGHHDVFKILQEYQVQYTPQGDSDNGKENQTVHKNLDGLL
For orientation: Quantitative high-throughput screening tests each substance at several concentrations.
As for `CCC[C@H]1C(=O)N2C(N(C)C)=Nc3ccc(C)cc3N2C1=O`, the Potency entry is “inactive”.
With `COc1ccc(C)cc1N(C)C(=O)c1c(C)oc2ncnc(N3CCOCC3)c12`, the Potency result was “inactive”.
To `O=C(O)CCCCC(=O)O` belongs “inactive”; to `CCOc1ccc(NS(=O)(=O)c2ccc(N)cc2)nn1`, “inactive”; to `CN(C)CCCSc1ccccc1NC(=O)/C=C/c1ccccc1`, “inactive”.
`CCNCCC(=O)N1c2ccccc2Sc2ccc(NC(=O)OCC)cc21`: the Potency was 11.2 µM (active).
As to `CC(C)(C)C(=O)NCCCNc1ccc([N+](=O)[O-])cc1`, the Potency entry was “inactive”.
To `COc1ccc(/C=N/NC(=O)Cn2cc(C(F)(F)F)ccc2=O)cc1` belongs “inactive”; to `Oc1ccc(/C=N/Nc2ccc(C(F)(F)F)cn2)cc1O`, 11.2 µM (active); to `Cn1c(=O)c2c(nc(NCCNC(=O)c3ccco3)n2Cc2ccccc2F)n(C)c1=O`, “inactive”.
On to `CN1CC(O)c2cc(N=NC(N)=O)c(O)cc21` (configuration not stated), for which the Potency result is “inactive”.
To `COc1ccc(-c2ccc(=O)n(CC(=O)Nc3ccc(Br)cc3F)n2)cc1` belongs “inactive”; to `Cc1ccc(Cl)cc1N1CCN(C(=O)CN2C(=O)COc3ccc(S(=O)(=O)N4CCOCC4)cc32)CC1`, “inactive”.
Next, `O=S(=O)(/C=C/c1ccccc1)N1CCNCC1`: “inactive”.
To `Cc1ccc(CN2CCC(CNC(=O)c3cnn(-c4ccccc4Cl)c3C3CCN(C(=O)OC(C)(C)C)CC3)CC2)cc1` belongs “inactive”; to `O=S(O)CNc1ccc(S(=O)(=O)c2ccc(NCS(=O)O)cc2)cc1`, “inactive”.
On to `CN(C(=O)COC(=O)c1cc(-c2ccco2)nc2ccccc12)C1CCS(=O)(=O)C1` (configuration not stated), for which the Potency was 10 µM (active).
To `CC(O)COc1ccccc1` (configuration not stated) belongs “inactive”; to `CCc1cc2c(cc3c(=O)n(CC(=O)N4CCN(c5cc(Cl)ccc5C)CC4)ncn32)s1`, “inactive”; to `CC1(C)OC2CC(=O)OC[C@@]23C1CC(=O)[C@]1(C)C3CC[C@@]2(C)C(c3ccoc3)OC(=O)C3O[C@@]321` (some centres not stated), “inactive”.
For the molecule `Cc1cccc(C(=O)Nc2ccc(-c3nc4ccccc4s3)c(C)c2)c1`, the Potency result was “inactive”.
Next, `Cc1ccccc1C(=O)N(Cc1ccc(N(C)C)cc1)CC1CCCO1` (configuration not stated): “inactive”; `Cc1ccc(CN2CCc3nc(N4CCN(C)CC4)ncc3C2)cc1`: “inactive”.
To `COc1cc(Cl)c(C)cc1Nc1nnc(-n2nc(C)cc2C)c2ccccc12` belongs “inactive”.
For the molecule `Cc1cccc(NC(=O)CSc2nc(-c3ccco3)cc(C(F)(F)F)n2)c1C`, the Potency entry was “inactive”.
Next, `C[C@H]1C[C@H]2[C@@H]3CCC4=CC(=O)C=C[C@]4(C)[C@@H]3C(=O)C[C@]2(C)[C@@]1(O)C(=O)CO`: “inactive”.
Next, `O=C(O)CC(Cc1ccccc1)C(=O)Nc1ccc([N+](=O)[O-])cc1` (configuration not stated): “inactive”; `Cc1cc(C)c2nc(-c3ccco3)cc(C(=O)O)c2c1`: 11.2 µM (active); `Cc1ccc(NC(=O)Cn2sc3ccccc3c2=O)cc1`: 7.08 µM (active).
On to `CCC(C)Nc1oc(-c2ccc(COc3ccc(Cl)cc3)o2)nc1C#N` (configuration not stated), for which the Potency result was “inactive”.
To `O=C(CC1Oc2ccccc2NC1=O)NCc1ccc(F)cc1` (configuration not stated) belongs “inactive”; to `CC(=O)NC(=O)c1ccccc1O`, “inactive”; to `COc1ccc(CCC(=O)NCCc2csc(-c3ccc(Cl)cc3)n2)cc1`, “inactive”.
As for `COC(=O)[C@@H]1CC2=CC(=O)CC[C@]2(C)[C@@]23O[C@@H]2C[C@@]2(C)[C@@H](CC[C@@]24CCC(=O)O4)[C@H]13`, the Potency result was “inactive”.
For the molecule `COc1cc(/C=C2/SC(=S)N(Cc3ccccc3)C2=O)cc(OC)c1O`, the Potency is 20 µM (active).
For `CCOc1cc2[nH]c(=S)n(Cc3ccc(C(=O)N4CCN(C)CC4)cc3)c(=O)c2cc1OCC`, the Potency entry was “inactive”.
To `CC(=O)c1ccc(S(=O)(=O)NCCC(=O)N2CCN(c3ccccn3)CC2)cc1` belongs “inactive”; to `COc1ccc2oc(C(=O)NCC(Cc3ccccc3)N(C)C)c(C)c2c1` (configuration not stated), “inactive”; to `C=CC1=C(C(=O)O)N2C(=O)[C@@H](NC(=O)/C(=N/OCC(=O)O)c3csc(N)n3)[C@H]2SC1`, 12.6 µM (active).
Next, `COc1cc2c(cc1OC)CC(=O)N(CCCN(C)C[C@H]1Cc3cc(OC)c(OC)cc31)CC2`: “inactive”; `NC(=O)C(=O)N/N=C/c1ccc([N+](=O)[O-])o1`: “inactive”.
Regarding `CC1(C)SC2C(NC(=O)COc3ccccc3)C(=O)N2C1C(=O)O` (configuration not stated), the Potency result is “inactive and 8.91 µM (active)”.
In the case of `CC(=O)OCC(=O)[C@@]1(O)CC[C@@H]2[C@H]3CCC4=CC(=O)C=C[C@]4(C)[C@]3(F)[C@@H](O)C[C@@]21C`, the Potency entry is “inactive”.
Next, `COc1cc(C[C@H]2NCCc3cc(O)c(O)cc32)cc(OC)c1OC`: “inactive”; `CCOC(=O)c1ccc(NC(=O)CCn2cnnn2)cc1`: “inactive”.
Next, `C=CC1=C(C(=O)O)N2C(=O)[C@@H](NC(=O)/C(=N\OCC(=O)O)c3csc(N)n3)[C@H]2SC1`: 12.6 µM (active).
Next, `Cc1cc(C)c2sc(NC(=O)c3ccc(S(=O)(=O)N4CCCC4)cc3)nc2c1`: “inactive”; `CCCOc1ccc(/C(O)=C2/C(=O)C(=O)N(CCN(C)C)C2c2ccc(OC)c(OC)c2)cc1` (configuration not stated): “inactive”.
With `Cc1cccc(C)c1NC(=O)NC1=CCCN1C`, the Potency entry is “inactive”.
To `COc1ccc(/C(O)=C2/C(=O)C(=O)N(CCCN(C)C)C2c2ccccc2)cc1OC` (configuration not stated) belongs “inactive”.
For the molecule `O=S(=O)(N1CCCCC1)N1CCNCC1`, the Potency was 15.8 µM (active).
Turning to `CC(C)(O)c1ccccc1CC[C@H](SCC1(CC(=O)O)CC1)c1cccc(/C=C/c2ccc3ccc(Cl)cc3n2)c1`, the Potency result is “inactive”.
To `CCOC(=O)c1ccccc1NC(=O)CCc1c(C)nc2c(c1C)c(=O)n(C)c(=O)n2C` belongs “inactive”.
Next, `CCCCCCCCCc1ccc(OCCOCCOCCOCCOCCOCCOCCOCCOCCO)cc1`: “inactive”; `CCCCCCCCCCCCCCCCO`: “inactive”; `FCOC(C(F)(F)F)C(F)(F)F`: “inactive”.
To `COc1cc([C@H](Cc2ccccc2)NC(C)=O)oc(=O)c1` belongs 17.8 µM (active); to `CCOC(=O)Nc1ccc2c(c1)N(C(=O)CN1CCN3CCCC3C1)c1ccccc1CC2` (configuration not stated), “inactive”; to `Cn1cnc2c1c(=O)n(Cc1ccccc1C#N)c(=O)n2C`, “inactive”.
With `CCN1C(=O)c2cccc3c(S(=O)(=O)Nc4ccccc4O)ccc1c23`, the Potency is 11.2 µM (active).
Next, `CCOC(=O)Cc1cccc(-c2cc(CCCCCCc3ccc(O[C@H]4O[C@H](COC(C)=O)[C@@H](OC(C)=O)[C@H](OC(C)=O)[C@@H]4OC(C)=O)c(-c4cccc(CC(=O)OCC)c4)c3)ccc2O[C@H]2O[C@H](COC(C)=O)[C@@H](OC(C)=O)[C@H](OC(C)=O)[C@@H]2OC(C)=O)c1`: “inactive”.
Next, `Cc1cccc(CCNC(=O)c2ccc3c(c2)nc2n3CCC(C)C2)c1` (configuration not stated): “inactive”; `COc1ccc(N2CCN(S(=O)(=O)CCNC(=O)C(c3ccccc3)c3ccccc3)CC2)cc1`: “inactive”; `Cc1ccc(Cn2c(CNC(=O)Cc3cccc(C)c3)nc3cccnc32)cc1`: “inactive”.
For the molecule `Cc1cccc(C(C)C)c1NC(=O)C(NS(=O)(=O)c1cccc2nsnc12)c1ccccc1` (configuration not stated), the Potency entry was “inactive”.
For `CCOC(=O)C1=CCC2C(=O)N(Cc3ccccc3)C(=O)C12` (configuration not stated), the Potency result is “inactive”.
To `COc1ccc2c(C)c(CCC(=O)NCc3ccc(OC)c(OC)c3)c(=O)oc2c1` belongs “inactive”.
Next, `COc1cc(OC)c(S(=O)(=O)Nc2ccccc2C(=O)O)cc1S(=O)(=O)Nc1ccccc1C(=O)O`: 5.62 µM (active).
To `CCOc1ccc(NC(=O)c2c(NC(=O)Cc3ccccc3)sc3c2CCC(C)C3)cc1` (configuration not stated) belongs “inactive”.
As to `CCOc1cccc2c1N[C@@H](c1ccc(C(=O)O)cc1)[C@H]1CC=C[C@@H]21`, the Potency was 3.98 µM (active).
To `Cc1c(Cl)cccc1NC(=O)C1CCCN(c2ncnc3onc(C)c23)C1` (configuration not stated) belongs “inactive”; to `C=Cc1ccc(C(=O)N2CCCC(CCC(=O)N3CCN(c4ccccn4)CC3)C2)cc1` (configuration not stated), 17.8 µM (active).
Next, `CCOc1ccc(-n2c(SCC(=O)NCc3ccccc3)nc3n[nH]c(C)c3c2=N)cc1`: “inactive”; `O=C(CCCCn1c(=O)c2ccccc2n(CC(=O)Nc2cccc(C(F)(F)F)c2)c1=O)NCc1ccc2c(c1)OCO2`: “inactive”; `C=C1C(=CC=C2CCC[C@@]3(C)[C@@H]2CC[C@H]3[C@H](C)CCCC(C)C)C[C@@H](O)C[C@@H]1O`: “inactive”.
Next, `CCC1CCCCN1C(=O)CSc1nc2c(c(=O)n(C)c(=O)n2C)n1C` (configuration not stated): “inactive”; `CC(=O)O[C@]1(C(C)=O)CC[C@@H]2[C@@H]3C=C(C)C4=CC(=O)CC[C@@]4(C)[C@H]3CC[C@]21C`: “inactive”; `C[N+](C)(CCOc1ccccc1)Cc1cccs1` (tested in a mixture with another compound): “inactive”.
For `Cn1c(=O)n(Cc2c(F)cccc2Cl)c(=O)c2c1nc1n2CCN1c1ccc(F)cc1`, the Potency entry was “inactive”.
Next, `NNc1nnc(Cc2ccncc2)c2ccccc12`: “inactive”; `CCOc1ccc(-n2c(C)nc3c(cnn3-c3ccc(C)cc3)c2=O)cc1`: “inactive”; `COc1cccc(-c2coc3cc4oc(=O)c(CC(=O)O)c(C)c4cc23)c1`: “inactive”.
For the molecule `CCOC(=O)c1c(C)oc2nc(C)nc(N3CCN(c4ccc(OC)cc4)CC3)c12`, the Potency result was “inactive”.
Regarding `OCC(CO)NC1C[C@](O)(CO)[C@@H](O)[C@H](O)[C@H]1O` (some centres not stated), the Potency entry is “inactive”.
As to `CCOC(=O)C1Nc2ccc(C(F)(F)F)cc2C2C=CCC12` (configuration not stated), the Potency entry is “inactive”.
To `Cc1c(Cl)cccc1NC(=O)C1CCCN(C(=O)c2cnn(-c3ccccc3)c2-n2cccc2)C1` (configuration not stated) belongs “inactive”; to `O=c1oc2ccccc2cc1-c1csc(Nc2ccc(O)cc2)n1`, 2.82 µM (active).
